# According to the supplement of paper PMC6555819:
# Experiments:
# Experiment in all cases: PBM binding z-score (relative to random genomic background probes); higher = stronger binding; sequences stand for … in GC…GCGATTGACAGCGTAGAATGAAGG
# [1] = test system: RARb homodimer (NR concentration 270 nM)
# Method in brief: (§1)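 The probes on custom Agilent 4×180K protein-binding microarrays were double-stranded, with 34-nt variable regions bearing direct-repeat seeds, single-nucleotide variants, half-site ablations and random human genomic background sequences. Incubation lasted 1 h with ligand-free nuclear receptor dimers in PBS pH 7.4, 2% milk, 0.02% Triton X-100, 1 mM DTT, 0.2 mg/mL BSA and 0.4 mg/ml salmon testes DNA. Antibodies against each partner (one per run) detected bound dimers, and fluorescence scans were regression-normalized. Binding z-scores take the random background probes as reference.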
# [2] = test system: RARg:RXRa (NR concentration 270 nM, RXRa partner concentration 90 nM)
# Method in brief: as §1
# [3] = test system: RARg homodimer (NR concentration 270 nM)
# Method in brief: as §1
# [4] = test system: RXRa DBDmut IVT, anti-RXR (DBD mutation: RXRa K156A/R161A, NR concentration 90 nM)
# Method in brief: as §1
# [5] = test system: RXRa homodimer (NR concentration 180 nM)
# Method in brief: as §1
# [6] = test system: THRa:RXRa (NR concentration 90 nM, RXRa partner concentration 90 nM)
# Method in brief: as §1
# [7] = test system: THRa homodimer (NR concentration 90 nM)
# Method in brief: as §1
# [8] = test system: VDR:RXRa (NR concentration 270 nM, RXRa partner concentration 90 nM)
# Method in brief: as §1
# [9] = test system: VDR homodimer (NR concentration 270 nM)
# Method in brief: as §1
Sequence,PBM binding z-score [1],PBM binding z-score [2],PBM binding z-score [3],PBM binding z-score [4],PBM binding z-score [5],PBM binding z-score [6],PBM binding z-score [7],PBM binding z-score [8],PBM binding z-score [9]
CCCTACGGGTCAAGGTTATAGCACGGGTGGTACG,3.5,5.05,4.83,0.145,5.35,3.07,0.962,3.26,1.07
ACAGACGGGTGATGAAGGTAACTCAGGCTATCAT,-0.00116,-0.0351,0.218,-0.512,0.0942,0.536,0.269,0.177,-0.203
CCGCGGAGGACAGAAGGTCAGAGCTGTCCGCTTT,3.51,3.69,3.56,0.479,2.27,2.17,-0.127,0.646,0.1
TCTCGAAGGACACGAAAGGTCAGAGCTCGACATC,4.81,4.59,4.73,1.37,4.17,3.39,0.878,3.06,0.702
ATCGAAAGGTCGACGAGGTGCGTATACACCGTTT,2.58,3.76,3.9,0.716,4,2.46,-0.328,4.18,0.77
TAGCCTAGGTCATTCAGGGGCCAGTAGAGAAAGC,3.21,6.31,4.35,1.84,2.97,3.63,0.688,3.24,1.53
GCAGACAGGTGAAACACAGGTAACTCAGGGTGGC,0.58,1.37,0.385,-0.322,0.982,1.28,-0.504,-0.244,-0.7
TCATATAGGTAAATGCTAGGTGAATGTCCGATCT,0.278,0.529,0.626,1.46,0.893,1.49,0.604,0.74,0.143
ATCTCTAGGTAAAGTTCAATGAAAGATCGATAGA,2.76,2.7,2.91,1.75,2.27,1.57,0.271,2.5,2.82
AGTCAAAGTTCAGGACGATGTAACGTAAAGCACG,2.88,3.94,4.82,2.83,2.53,1.92,0.0967,2.56,1.75
TCATATAGGAAAATGCTAGGTGAAAGTCCGATCT,0.42,0.204,0.133,1.41,0.778,0.612,0.548,0.9,0.37
TCATATAGGTAAACAGGTGACAGTCCGTAAGTTA,0.765,0.72,0.419,1.37,1.12,0.614,0.354,0.94,0.168
GCTTACGGGTCAAAGGTTAGAGCATGAATAGAAT,3.1,6.33,4.54,2.02,8.91,3.6,-0.338,4.84,0.946
CGAACAAGGTCAGAACAGGACAGTGAAGGATGAT,3.28,4.38,4.86,2.29,3.5,4.28,1.11,3,1.14
TGATTGAGGTTATAAGATCAGGGAACGTTGCAAA,0.293,1.55,1.13,0.404,2.06,1.68,0.31,1.01,0.65
CCTGCTAGGTCATCGTCAGCTAATCTACAGTATG,3.08,4.09,5.07,2.37,3.06,2.92,1.19,1.87,0.596
AGAACGAGTGCACGCTGAGTTGATAGCAGAGTAG,-0.576,0.354,0.356,3.07,0.384,-0.0909,-0.746,2.1,2.64
TCATATGGGTAAAAGGTGAAAGTCGGTGTGGTAA,1.98,1.7,0.446,1.05,2.64,1.46,0.164,1.34,-0.0613
TCTCGGAGGACACGAAGGTCAGAGATTTCCAGAG,3.84,3.05,4.12,0.78,1.99,2.92,1.1,2.26,1.7
CAAACTAGGTCCCGAAAGGTCAAAGTCGAATGAC,4.87,5.77,5.09,1.4,6.66,4.1,1.43,4.92,2.66
CAAACTAGGTCACGAACGGTCAAAGTCGAATGAC,4.43,5.69,6.24,1.66,4.56,4.08,1.74,4.04,1.44
AGAATGAGGTTATTAAGATCAGGTAATTGCGGTC,1.14,1.13,0.895,1.8,1.87,2.5,1.2,2.82,1.13
TCTGGTAGATCAAAGGTTAAGAAAGCCGAAGCCT,1.4,1.89,0.73,0.747,3.05,1.33,-0.327,1.48,0.151
CCTACTGGGCCATCAGGCCATTGATATCAACGTT,0.414,-0.00329,0.297,-0.604,-0.42,0.561,0.656,-0.292,-0.112
CCTCGGAGGACATAAGGTCAGAGCTGTCCGCTTT,3.89,3.93,3.55,0.965,2.31,3.91,2.81,1.91,1.01
ACTAGCAGGCCAAGGGTCACTCAGGATTAGTCCG,3.78,4.35,3.59,0.461,4.24,2.7,0.0494,3.03,1.22

Sequence,PBM binding z-score [1],PBM binding z-score [2],PBM binding z-score [3],PBM binding z-score [4],PBM binding z-score [5],PBM binding z-score [6],PBM binding z-score [7],PBM binding z-score [8],PBM binding z-score [9]
TAGCCTAGATCAGATCGGGCCAGTATACGCTATA,-1.29,-0.519,-0.508,-1.09,-0.577,0.52,-1.58,-0.89,-1.04
CCAGACAGTTGAGAAGGTAACTCAGCCTCGATTA,0.381,0.25,0.293,0.456,0.203,0.25,0.485,0.251,0.252
CTCGAAAGGTCGGTTGGGGTGAGTATACGGATAA,2.88,3,2.42,1.18,2.69,4.95,1.86,3.24,1.55
TTACCAAGGTGAGCTGAGTTCGTTGATCCAACTC,0.421,0.2,0.307,0.458,0.157,2.71,0.173,4.86,3.63
GCTATTAGTTGAAAGGGGAACCGAATGATTCTCG,-0.167,0.105,0.00369,0.78,0.144,0.00231,-0.215,-0.142,-0.125
TCTTGTAGATCAACAGCAGGTTAAGAAAGATCGA,0.0548,0.165,-0.0185,0.681,0.512,0.308,-0.504,0.341,-0.471
TGAATGAGGTTAAAGATCAGTGAACGTGGCGTCG,0.903,2.48,1.37,1.33,3.74,2.58,0.429,1.62,0.435
CAAACTAGGTCAAGAGGTAAAAGTCCGCTTCCCG,3.32,4.71,4.74,1.44,3.45,2.99,1.2,2.17,0.657
TCATATAAGTAATACAGGTGAAAGTCGGCATCTA,0.481,0.675,0.621,2.03,1.42,0.662,0.191,1.16,0.605
TCCTATAGGTAAAGGTGAAAGTCGAACGATATGA,1.42,1.47,1.3,0.809,1.98,1.26,-0.248,0.86,0.13
AGAACGAGGGCAATGAGTTGAGAGCACGGGTGGC,1.1,0.994,1.58,1.93,0.838,1.1,-0.211,4.33,2.08
CTACCAAGGTGAACAAGCTCGTTGATTACTATTC,0.567,0.606,0.761,0.373,0.526,1.63,0.878,0.121,-0.237
GCATATAGGTAATACAAGGTGACAGTCCGATTGT,0.679,0.651,0.825,0.299,0.86,4.15,0.967,0.313,0.0173
TCATTTAGGTAATACAGGTGAAAGTCGGCATCTA,0.788,0.841,0.652,1.96,1.33,1.58,1,1.18,0.57
ACAGACAGGTGATGAAGGTAGCTCAGGCTATCAT,-0.243,-0.0777,0.295,-0.263,0.147,0.294,-0.392,-0.287,-0.696
GCGACGGGGGCAAAGCAGGTTACCATAAGGTTGG,2.24,3.47,3.11,2.62,2.73,4.56,1.23,3.84,2.8
CATACAGGGTCAGCTAGGCCCGAGTAGGGACGGC,3.14,4.41,4.89,1.18,4.55,3.14,0.566,2.63,0.91
TCGAGTAGGTTAGGGGCGTTCAGAATGGCGTCGA,0.347,-0.19,-0.416,0.366,0.0753,0.432,-0.0731,0.157,0.527
AATACAGAGTCATCGTAGGCCAGAGTACGCACAG,0.0687,0.22,0.465,-0.473,0.406,1.69,-0.921,-0.242,0.0153
CCTAATGGGCCACGAAAGGTCATTGATTCAGTGA,4.85,4.78,4.65,1.17,4.84,3.95,0.853,4.33,2.52
ATCGAAAGGTCGAAGGTGTGTATACCCACCCGAA,2.15,3.83,3.73,0.844,4.12,1.6,-0.397,2.43,0.639
AGTCAATGTTCATCTAGGTAACGTAAGATATGCT,-0.0821,0.125,0.41,0.291,0.0893,0.616,0.345,-0.275,-0.282
ACCAGCAGGCCAAGTTTGGGTCACTCAAACAAAG,2.33,2.44,1.51,-0.217,0.731,2.61,0.952,0.61,0.435
CCGACTGGGGCATAAGGTTACCATGAGCCAGCCC,1.89,1.81,0.826,-0.562,1.32,2.05,1.17,0.177,-0.247
CCTTACGGGTCGCTCCAGGTTATAGCATCGGAGT,1.07,0.907,1.08,0.0194,1.14,4.18,0.109,1.1,0.177
ACTTACGGGTCAACGAGGTTATTGCACGCGTATA,3.55,5.66,4.9,3.01,6.27,4.05,1.2,8.05,4.35
